# Results as given in PubChem BioAssay AID504326 (The Scripps Research Institute Molecular Screening Center, 2011).
# Hit rate of the full screen: of about 340,000 compounds, about 990 (0.29%) were called active. No stated cut-off is given here; in the data, active means activation above about 18%; inactive means the rest. The full list was thinned out, with actives kept by preference.
# Target: Mu-type opioid receptor (Homo sapiens) + Delta-type opioid receptor (Homo sapiens) (UniProt P35372+P41143)
# Assay: inducers of mu-delta opioid receptor heterodimers – cell-based, luminescence, primary screen (AID 504326);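 further: 0% = vehicle-treated cells and 100% = reference agonist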
# Settings: cells, OPRM1-OPRD1 heterodimerization, at 9.3 µM, hits give high values
# Mu-type opioid receptor (Homo sapiens) + Delta-type opioid receptor (Homo sapiens), sequence (P35372 whole entry, looked up): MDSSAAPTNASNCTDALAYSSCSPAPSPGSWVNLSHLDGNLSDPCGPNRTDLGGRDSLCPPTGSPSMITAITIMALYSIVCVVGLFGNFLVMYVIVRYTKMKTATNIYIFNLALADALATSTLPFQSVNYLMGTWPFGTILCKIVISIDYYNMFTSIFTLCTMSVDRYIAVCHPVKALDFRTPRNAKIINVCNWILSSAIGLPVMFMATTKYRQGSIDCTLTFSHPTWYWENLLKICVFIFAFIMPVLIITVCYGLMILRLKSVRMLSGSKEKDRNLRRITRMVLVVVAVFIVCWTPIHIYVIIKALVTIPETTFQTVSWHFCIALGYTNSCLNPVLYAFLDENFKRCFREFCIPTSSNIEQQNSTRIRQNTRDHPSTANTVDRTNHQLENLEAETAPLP
# Mu-type opioid receptor (Homo sapiens) + Delta-type opioid receptor (Homo sapiens), sequence (P41143 whole entry, looked up): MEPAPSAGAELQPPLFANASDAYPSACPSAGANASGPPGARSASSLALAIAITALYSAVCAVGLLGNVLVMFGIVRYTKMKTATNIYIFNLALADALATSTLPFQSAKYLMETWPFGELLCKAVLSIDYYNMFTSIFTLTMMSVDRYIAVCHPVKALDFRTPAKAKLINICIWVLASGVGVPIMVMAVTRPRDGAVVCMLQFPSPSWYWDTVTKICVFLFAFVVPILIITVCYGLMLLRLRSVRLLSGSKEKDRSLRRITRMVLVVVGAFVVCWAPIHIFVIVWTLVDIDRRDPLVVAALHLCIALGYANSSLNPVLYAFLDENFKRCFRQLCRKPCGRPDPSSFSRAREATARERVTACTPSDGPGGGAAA
row,SMILES,activation
1,COc1ccc(CSc2nnnn2-c2ccc(C(=O)O)cc2)cc1,-1.43% (inactive)
2,CC(=O)c1ccc(S(=O)(=O)Nc2ccc(C(=O)NCC(c3ccccc3)N(C)C)cc2)cc1 (stereo not given),0.68% (inactive)
3,O=C(C1CC1)N1N=C2CCCCC2C1(O)C(F)(F)F (stereo not given),-1.35% (inactive)
4,COc1ccc(NC(=O)CCC(=O)Nc2cc(OC)c(NC(=O)c3ccco3)cc2OC)c(OC)c1,0.82% (inactive)
5,COC(=O)CCCC1=CC2=C(c3ccccc3)C(=O)C(C)(OC(=O)C3CCCC3)C(=O)C2=CN1c1ccc(OC)cc1 (stereo not given),-1.53% (inactive)
6,COCCCNc1nc2c(-c3cccc(C(F)(F)F)c3)nnn2c2ccccc12,-0.55% (inactive)
7,COC(=O)C1=NNC2(c3ccc(C)cc3)C(=O)N(c3cccc(C)c3C)C(=O)C12 (stereo not given),-4.85% (inactive)
8,Cc1ccc(NC(=S)NC(NC(=O)Cc2cccc3ccccc23)C(Cl)(Cl)Cl)cc1 (stereo not given),43.3% (active)
9,COc1ccccc1C(CNC(=O)c1ccc(C)c(S(=O)(=O)N2CCCCC2)c1)N(C)C (stereo not given),33.2% (active)
10,CC1CCCN(CCOCCOc2ccccc2-c2ccccc2)C1 (stereo not given),18.4% (active)
11,CN(C)CCCN(C(=O)c1ccc(S(=O)(=O)N2CCCCCC2)cc1)c1nc2ccc(Br)cc2s1,1.54% (inactive)
12,CCOC(=O)N1CCN(c2c(NCCN3CCN(c4ccccc4F)CC3)c(=O)c2=O)CC1,-1.83% (inactive)
13,Cc1cccc(OCC(=O)Nc2ccccc2F)c1,-3.72% (inactive)
14,Cc1ccc(NC(=O)c2oc(=O)c3ccccc3c2-c2ccccc2)c(C)c1,-0.43% (inactive)
15,CCNS(=O)(=O)c1ccc(NC(=O)Nc2cccc(OC)c2)cc1,62.3% (active)
16,OCC1(Cc2ccccc2)CCN(Cc2cc3ccccc3o2)CC1,0.65% (inactive)
17,CCOC(=O)C1=C(O)/C(=C/c2ccc(OCC(=O)Nc3ccc(C)cc3)cc2)N=C1C,40.8% (active)
18,COc1ccc2c(CC(=O)NNC(=O)c3ccccc3F)coc2c1,-0.31% (inactive)
19,O=C(NCc1ccc(Cl)c(Cl)c1)c1cccnc1,0.81% (inactive)
20,O=C(CSc1nnc(CN2CCCC2)n1-c1ccc(F)cc1)c1ccc2c(c1)OCO2,-2.96% (inactive)
21,COc1cccc(/C=N/Nc2ccc(S(=O)(=O)Nc3ccccc3C(=O)O)cc2[N+](=O)[O-])c1O,-1.24% (inactive)
22,COc1cc(/C=N/NC(=O)c2ccoc2C)ccc1OCCN1CCCCC1,-0.79% (inactive)
23,CSc1n[nH]c(=S)n1N,-1.24% (inactive)

row,SMILES,activation
1,O=C1C=C(NS(=O)(=O)c2ccccc2)C(=O)c2ccccc21,1.48% (inactive)
2,CC1=NNC(=O)C1CCC(=O)N/N=C\c1ccc(Cl)c(Cl)c1 (stereo not given),-0.87% (inactive)
3,O=C(Nc1ccncc1)c1cc(-c2ccccn2)nc2ccc(Br)cc12,-0.71% (inactive)
4,CCN1CCC2(CC1)N=C(c1ccc(F)cc1)C(=S)N2C(=O)c1ccc(C)cc1,13.8% (inactive)
5,CCOc1ccc(NC(=O)C2CC(=O)N=C(N)S2)cc1 (stereo not given),-2.05% (inactive)
6,COc1cccc(NC(C)=[N+](C)CCNS(=O)(=O)c2ccc(Cl)cc2)c1,-2.81% (inactive)
7,C/C=C/C=C/C(=O)O,-2.37% (inactive)
8,CCc1nc2ccccc2c(C(=O)OC2CCCCC2=O)c1C (stereo not given),-2.96% (inactive)
9,O=C(NCCc1ccc2c(c1)OCCO2)c1cc2ccccc2o1,-0.68% (inactive)
10,O=C1CC[C@H](O)CCN1[C@H](CSc1ccc(Br)cc1)Cc1ccccc1,-1.02% (inactive)
11,CCC(C(=O)OCC(=O)Nc1ccccc1-c1ccccc1)c1ccccc1 (stereo not given),12.4% (inactive)
12,CN(C)CCNC(=O)Cc1ccc([N+](=O)[O-])cc1,-3.71% (inactive)
13,CCCC(=O)NC(C)C(c1cccs1)N1CCN(c2ccccc2)CC1 (stereo not given),25.9% (active)
14,CN(C)c1ccc(/C=C2\NC(=S)N(Cc3ccccc3)C2=O)cc1,0.84% (inactive)
15,Cc1ccc(OCC(=O)Nc2ccc(NC(=O)c3cccs3)cc2)c(C)c1,19.7% (active)
16,CCOC(=O)Cc1ncccc1C(=O)Nc1ccc(OC(F)(F)F)cc1,-3.8% (inactive)
17,CCNC(=S)N1CCN(c2ncccn2)CC1,-2.13% (inactive)
18,Cc1cccc(Oc2c([N+](=O)[O-])c(=O)n(C)c3ccccc23)c1,1.78% (inactive)
19,CN(C)C(CNC(=O)c1cc2ccccc2o1)c1ccccc1 (stereo not given),197% (active)
20,CCCN1Cc2cccc(C(=O)NCc3ccccc3)c2C1=O,-0.19% (inactive)
21,Cc1ccc(S(=O)(=O)N(Cc2cccc([N+](=O)[O-])c2)C(=O)N2CCN(C)CC2)cc1,2.18% (inactive)
22,COc1cccc(/C=N/Nc2cc(C)nc(-c3ccccc3O)n2)c1O,35.6% (active)
23,Cc1ccc(CN2C(=O)N/C(=C/c3cc(C)n(-c4ccccn4)c3C)C2=O)cc1,-1.23% (inactive)

row,SMILES,activation
1,Cc1ccc(C2C(C#N)C(C#N)N3CCCN23)cc1 (stereo not given),0.61% (inactive)
2,CC(C)(C)C(=O)NC(NC(=S)Nc1ccc(S(N)(=O)=O)cc1)C(Cl)(Cl)Cl (stereo not given),0.71% (inactive)
3,O=C(CCl)N(Cc1cccc([N+](=O)[O-])c1)c1cccc(Cl)c1,31.3% (active)
4,Cc1ccc(O)c(NC(=S)NC(=O)COc2ccc(Br)cc2)c1,22.7% (active)
5,N#CC(C(=O)c1ccc(S(=O)(=O)N2CCCCCC2)cc1)c1nc2ccccc2[nH]1 (stereo not given),24.1% (active)
6,Cc1ccc(S(=O)(=O)NC(C)C(=O)Nc2ccccc2C(=O)N2CCCC2)cc1 (stereo not given),2.72% (inactive)
7,CC1CCCCC12NC(=O)N(CC(=O)OCC(=O)NCc1ccc(F)cc1)C2=O (stereo not given),-0.67% (inactive)
8,CC1CN(CCCOc2ccccc2-c2ccccc2)CC(C)O1 (stereo not given),4.64% (inactive)
9,COc1ccc(C(CNC(=O)c2ccc(S(=O)(=O)Nc3ccccc3F)cc2)N(C)C)cc1 (stereo not given),-3.41% (inactive)
10,O=C(NCCc1ccccc1)c1c[nH]c2ccc(F)cc2c1=O,-1.1% (inactive)
11,CC(C)(C)NS(=O)(=O)c1ccc(NC(=O)C2CCCO2)cc1 (stereo not given),0.39% (inactive)
12,O=S(=O)(c1ccc(Br)cc1)N1CCC(c2nc3ccccc3[nH]2)CC1,1.07% (inactive)
13,CCOC(=O)c1ccccc1OC(=O)Oc1ccccc1C(=O)OCC,-2.83% (inactive)
14,COc1cc(C(=O)OC(C)C(=O)NCC2CCCCC2)cc(NC(=O)c2ccco2)c1OC (stereo not given),26.7% (active)
15,Nc1c(Cl)cc(S(N)(=O)=O)cc1S(N)(=O)=O,-5.23% (inactive)
16,CC(NC(=O)Nc1ccccc1)C(c1cccs1)N1CCN(c2ccccc2)CC1 (stereo not given),-1.69% (inactive)
17,CC(=O)NC(NC(=S)Nc1c(C)n(C)n(-c2ccccc2)c1=O)C(Cl)(Cl)Cl (stereo not given),-0.74% (inactive)
18,CCC(C(=O)OCC(=O)Nc1ccc(C(=O)Nc2ccc(OC)cc2)cc1)c1ccccc1 (stereo not given),19.4% (active)
19,C=C(C)COc1ccc(-c2n[nH]c(C)c2-c2ccccc2)c(O)c1,20.9% (active)
20,COc1ccc(OC)c(CN2CCN(C(=O)CNC(=O)c3cc(C)cc(C)c3)CC2)c1,-5.2% (inactive)
21,Cc1ccc(OCCCC(=O)Nc2ccc(S(=O)(=O)Nc3cc(C)nc(C)n3)cc2)cc1,0.21% (inactive)
22,Cc1cc(C)cc(C(=O)N(CCc2ccccc2)C2=CC3CCC(C2)N3C)c1 (stereo not given),104% (active)
23,Clc1ccc(-c2cc(-c3ccccn3)on2)c(Cl)c1,-0.72% (inactive)

row,SMILES,activation
1,CSc1sc(C)cc1C1C(C#N)=C(N)N(c2cccnc2)C2=C1C(=O)CCC2 (stereo not given),-1.23% (inactive)
2,C=CCOc1c2ccc(C(=O)N(CC)c3ccc(OC)cc3)cc2nn1C,0.36% (inactive)
3,O=C(NC1=CC(=O)c2ccccc2C1=O)c1ccccc1,20% (active)
4,CCN1C(=NCCc2cccnc2)N[C@@H](c2ccccc2)C(C(=O)OC)=C1C,0.22% (inactive)
5,N#C/C(=C(/O)Cc1cccc2ccccc12)c1nc2ccccc2s1,-0.06% (inactive)
6,Cc1cc(C)c(S(=O)(=O)N2C=CC(C(F)(F)F)=NCC2)c(C)c1,0.24% (inactive)
7,Nc1ccc(C(=O)Nc2ccccc2N)cc1,2.04% (inactive)
8,COC(=O)Cn1nc(-c2ccccc2)c2cc(Cl)ccc21,-1.42% (inactive)
9,COc1ccc(NC(=O)CN(C)C(=O)c2ccc(COc3ccccc3)o2)cc1,-1.92% (inactive)
10,CCN(CC)P(=O)(Nc1ccc(SC(F)F)cc1)c1ccc(N(C)C)cc1NC(=O)c1ccco1 (stereo not given),-0.5% (inactive)
11,CC(C)(C)OC(=O)CNC(=O)c1[nH]cnc1C(=O)N[C@@H](Cc1ccccc1)C(=O)OCc1ccccc1,14.2% (inactive)
12,COc1ccc(NC(=O)CCCN2C(=O)C(c3ccccc3)Oc3cccnc32)cc1 (stereo not given),2.07% (inactive)
13,CC(C)(C)OC(=O)N1CCC(NC(=O)c2[nH]cnc2C(=O)N[C@@H](Cc2ccccc2)C(=O)OCc2ccccc2)CC1,21.9% (active)
14,Cc1ccc(OCC(=O)Nc2ccc(N3CCN(C(=O)c4ccco4)CC3)cc2)c(C)c1,2.18% (inactive)
15,O=C(N[C@@H](Cc1ccccc1)C(=O)OCc1ccccc1)c1nc[nH]c1C(=O)NC1CCNCC1,-2.25% (inactive)
16,COc1ccc(-n2nnnc2CNC(=O)c2ccc3ccccc3c2)cc1,-0.36% (inactive)
17,CCOC(=O)C1(CC2CCCCO2)CCN(Cc2nc(-c3cccs3)oc2C)CC1 (stereo not given),45.6% (active)
18,O=C(NCc1ccccc1)c1onc(CSc2ccncc2)c1C(=O)NCc1ccccc1,-1.19% (inactive)
19,Cc1ccc(N=C2NC(=O)c3cccc([N+](=O)[O-])c32)cc1,-1.31% (inactive)
20,CN(CC(=O)NCc1cccnc1)S(=O)(=O)c1cc(Cl)ccc1Cl,-3.02% (inactive)
21,COCCOC1CCN(C(=O)c2ccc(OC)c(OC3CCN(C(C)C)CC3)c2)CC1,-3.67% (inactive)
